The values below come from PubChem BioAssay (EPA / NIEHS).

A short description of assay [1]: ATG_E_Box_CIS: Attagene CIS-FACTORIAL HepG2 Assay for human Enhancer Box (E-box) (AID 2282936). Particulars: HepG2 E-box cis-reporter transcription, actives raise or lower the signal. The procedure, abridged: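 DMSO served as negative control and baseline for bidirectional fitting. Human hepatoma HepG2 cells, transiently transfected with cis-reporter constructs, were dosed 24 h; reporter mRNA read by RT-PCR and capillary electrophoresis.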

Assay [2] in a line: ATG_M_61_CIS: Attagene CIS-FACTORIAL HepG2 Assay for M61 Transcription Factor (Internal Marker) (AID 2282937). Conditions: HepG2 Attagene CIS-FACTORIAL M61 internal marker reporter; actives raise or lower the signal. An outline of the steps:
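Cells were transfected with reporter units under cis-regulatory promoters, treated with chemicals for 24 h, then lysed for RNA. Reporter transcripts were quantified by RT-PCR and capillary electrophoresis, and activity was fitted bidirectionally against DMSO.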

Assay [3] can be described thus: ATG_EGR_CIS: Attagene CIS-FACTORIAL HepG2 Assay for human Early Growth Response 1 (EGR1) (AID 2282938). Particulars: HepG2 Attagene CIS-FACTORIAL EGR reporter mRNA; actives raise or lower the signal. An outline of the steps:
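Endogenous TF activity in HepG2 liver cells was gauged through cis-promoter reporter constructs transiently transfected. After 24 h dosing, reporter mRNA was quantified by RT-PCR and capillary electrophoresis, and curves fitted in both directions versus DMSO.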

Assay [4] in a line: ATG_M_19_CIS: Attagene CIS-FACTORIAL HepG2 Assay for M19 Transcription Factor (Internal Marker) (AID 2282939). Conditions: HepG2 Attagene CIS-FACTORIAL M19 internal marker reporter; actives raise or lower the signal. The procedure, abridged: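 Background-control endpoint from a multiplexed HepG2 reporter panel. Cells carrying cis-regulated reporter constructs are treated 24 h, then reporter transcripts are amplified, fluorescently labelled and sized by capillary electrophoresis. DMSO defines baseline.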

Assay [5] can be described thus: ATG_ERE_CIS: Attagene CIS-FACTORIAL HepG2 Assay for Estrogen Response Element (ERE) (AID 2282940). Particulars: HepG2 ERE cis-reporter, Attagene RNA transcript; actives raise or lower the signal. The procedure, abridged: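 Cells used were human hepatoma HepG2, transfected with multiple reporter transcription units under cis-regulatory promoters. Reporter mRNA, read 24 h post-dosing via fluorescent RT-PCR products on capillary electrophoresis, was fitted bidirectionally relative to DMSO.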

The nature of assay [6]: ATG_Ets_CIS: Attagene CIS-FACTORIAL HepG2 Assay for human Erythroblast Transformation Specific (ETS) (AID 2282941). Conditions: HepG2 ETS cis-reporter transcription, actives raise or lower the signal. The procedure, abridged: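 HepG2 cells transiently transfected with cis-promoter reporter transcription units were dosed for 24 h; reporter mRNA was measured by RT-PCR, 6-FAM primer extension, HpaI digestion and capillary electrophoresis, with bidirectional fitting against DMSO baseline.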

The target of assay [7] is Hepatocyte nuclear factor 3-beta (Homo sapiens) (UniProt Q9Y261). The experiment in a line: ATG_FoxA2_CIS: Attagene CIS-FACTORIAL HepG2 Assay for human Forkhead box A2 (FOXA2) (AID 2282942). Conditions: HepG2 cis-reporter transcription factor activity, 24 h; actives raise or lower the signal. An outline of the steps: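 Endogenous transcription factor activity was read in HepG2 cells carrying transiently transfected cis-promoter reporter units. After 24 h dosing, reporter mRNA was quantified by RT-PCR and capillary electrophoresis, and values fitted bidirectionally versus DMSO.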

A short description of assay [8]: ATG_FoxO_CIS: Attagene CIS-FACTORIAL HepG2 Assay for human Forkhead box O (FoxO) (AID 2282943). Particulars: HepG2 Attagene cis-reporter, FoxO element, mRNA; actives raise or lower the signal. An outline of the steps:
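Human hepatoma HepG2 cells carry transiently introduced reporter transcription units controlled by cis promoter elements. Chemical treatment lasted 24 h, and mRNA signal was compared with DMSO.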

Assay [9] is described as follows: ATG_GATA_CIS: Attagene CIS-FACTORIAL HepG2 Assay for human GATA Binding Protein (AID 2282944). Particulars: HepG2 GATA cis-element reporter, Attagene multiplex mRNA; actives raise or lower the signal. The procedure, abridged:
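Endogenous transcription factor activity was captured through cis-promoter-driven reporters in transfected HepG2 cells. After 24 h exposure, reporter transcripts were quantified by RT-PCR with fluorescent capillary electrophoresis, and responses fitted both directions against DMSO.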

The nature of assay [10]: ATG_GLI_CIS: Attagene CIS-FACTORIAL HepG2 Assay for human Zinc Finger Protein GLI1 (AID 2282945). Particulars: HepG2, Attagene cis-factorial reporter mRNA, GLI element; actives raise or lower the signal. An outline of the steps:
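Bidirectional curve fits relative to DMSO, using reporter mRNA levels from RT-PCR plus capillary electrophoresis. Cells were HepG2 transiently carrying cis-regulated reporter constructs, harvested 24 h after dosing.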

Each structure is given as a SMILES string. The source made the active and inactive calls. The calls were made as follows: active = hit-call score of the fitted dose curve at least 0.9, where 1 is the maximum; inactive = score below 0.9.

Chain of Hepatocyte nuclear factor 3-beta (Homo sapiens) (Q9Y261 whole entry, looked up): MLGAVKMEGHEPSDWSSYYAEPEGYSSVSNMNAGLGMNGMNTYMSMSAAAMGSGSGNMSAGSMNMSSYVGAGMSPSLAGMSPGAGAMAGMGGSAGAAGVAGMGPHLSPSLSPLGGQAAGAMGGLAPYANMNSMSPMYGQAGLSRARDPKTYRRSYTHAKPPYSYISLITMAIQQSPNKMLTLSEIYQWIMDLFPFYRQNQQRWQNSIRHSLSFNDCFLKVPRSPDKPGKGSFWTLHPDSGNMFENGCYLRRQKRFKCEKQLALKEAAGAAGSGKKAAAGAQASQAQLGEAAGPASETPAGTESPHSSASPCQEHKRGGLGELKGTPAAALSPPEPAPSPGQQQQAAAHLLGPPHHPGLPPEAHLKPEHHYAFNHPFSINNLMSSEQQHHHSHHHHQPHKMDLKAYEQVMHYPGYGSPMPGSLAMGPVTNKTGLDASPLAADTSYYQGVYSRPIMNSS

Turning to `CC1=CCC(O)(C(C)C)CC1` (stereo not given), the outcome in assay [1], in [2], in [3], in assay [4], in [5] and in assay [6] was inactive. Moreover, the result in [7], in [8], in assay [9] and in assay [10] was inactive.
By AC50 is commonly meant the concentration giving half of the maximal activity seen. Take `COC(=O)C1=C(C)NC(C)=C(C(=O)OCCN(C)Cc2ccccc2)C1c1cccc([N+](=O)[O-])c1` (stereo not given): the results for the AC50 in [1] and in assay [10] were 19.4 µM (active) and 99.5 µM (active), respectively. The outcome in assay [2], in assay [3], in assay [4], in assay [5], in assay [6] and in [7] was inactive. In addition, the outcome in assay [8] and in [9] was inactive.
In the case of `NCCCN1CCOCC1`, the outcome in assay [1], in [2], in assay [3], in [4], in assay [5] and in assay [6] was inactive. For the same molecule, the result in assay [7], in assay [8], in [9] and in assay [10] was inactive.
For `NCCOCCO`, the result in assay [1], in assay [2], in assay [3], in assay [4], in assay [5] and in assay [6] was inactive. Also, the outcome in assay [7], in assay [8], in assay [9] and in [10] was inactive.
For the molecule `O=P(c1ccccc1)(c1ccccc1)c1ccccc1`, the result in [1], in [2], in assay [3], in [4], in [5] and in assay [6] was inactive. For the same molecule, the result in [7], in assay [8], in assay [9] and in assay [10] was inactive.
In the case of `CC(C)(Oc1ccc(CCNC(=O)c2ccc(Cl)cc2)cc1)C(=O)O`, the outcome in assay [1], in assay [2], in assay [3], in assay [4], in assay [5] and in assay [6] was inactive. In addition, the result in assay [7], in [8], in [9] and in [10] was inactive.
Take `CC(C)(C)NC(N)=O`: the result in [1], in [2], in assay [3], in assay [4], in [5] and in assay [6] was inactive. Further, the call in assay [7], in assay [8], in assay [9] and in [10] was inactive.
In the case of `Cc1ccc(Nc2ccc(O)c3c2C(=O)c2ccccc2C3=O)cc1`, in assay [1], the AC50 is 20.3 µM (active). Besides, the call in assay [2], in assay [3], in assay [4], in assay [5], in [6] and in assay [7] was inactive. The call in assay [8], in assay [9] and in assay [10] was inactive.
With `CCCCCCCCCC=O`, the result in assay [1], in assay [2], in assay [3], in [4], in assay [5] and in [6] was inactive. Besides, the result in [7], in [8], in [9] and in assay [10] was inactive.
With `NC(N)=NC(=O)c1nc(Cl)c(N)nc1N`, the result in assay [1], in assay [2], in assay [3], in assay [4], in [5] and in [6] was inactive. Further, the molecule was called inactive in [7], in [8], in [9] and in assay [10].
On to `c1cc(C(c2ccc(OCC3CO3)cc2)c2ccc(OCC3CO3)cc2)ccc1OCC1CO1` (stereo not given), for which the AC50 was 100 µM (active) in assay [1]; 8.73 µM (active) in [3]; 175 µM (active) in assay [4]; 185 µM (active) in assay [7]; 167 µM (active) in [8]; 180 µM (active) in assay [9]. Also, the result in assay [2], in assay [5], in [6] and in assay [10] was inactive.
With `O=Cc1ccc(F)cc1`, the result in assay [1], in [2], in assay [3], in [4], in assay [5] and in [6] was inactive. In addition, the outcome in assay [7], in [8], in assay [9] and in assay [10] was inactive.
As for `C=C(C)C(=O)O`, the outcome in [1], in assay [2], in assay [3], in [4], in assay [5] and in assay [6] was inactive. For the same molecule, the outcome in [7], in assay [8], in [9] and in assay [10] was inactive.
Take `CNC(=O)Oc1ccc2c(c1)[C@]1(C)CCN(C)[C@@H]1N2C`: the outcome in [1], in assay [2], in [3], in assay [4], in assay [5] and in assay [6] was inactive. Also, the result in [7], in assay [8], in assay [9] and in [10] was inactive.
Regarding `CC(=O)O[C@H](CC(=O)[O-])C[N+](C)(C)C`, the outcome in assay [1], in [2], in assay [3], in [4], in [5] and in assay [6] was inactive. For the same molecule, the molecule was classed as inactive in assay [7], in assay [8], in assay [9] and in [10].
`O=[N+]([O-])c1ccc(C=Cc2ccc([N+](=O)[O-])cc2S(=O)(=O)O)c(S(=O)(=O)O)c1`: the outcome in assay [1], in [2], in [3], in assay [4], in [6] and in [7] was inactive. Also, the outcome in assay [8], in assay [9] and in assay [10] was inactive. Besides, the AC50 in assay [5] is 62.3 µM (active).
`C=CC(C)(CCC=C(C)C)OC=O` (stereo not given): the result in [1], in assay [2], in assay [3], in assay [4], in assay [5] and in assay [6] was inactive. The call in assay [7], in [8], in assay [9] and in [10] was inactive.
For `C=C(C)C(=O)O[C@H]1C[C@@H]2CC[C@@]1(C)C2(C)C`, the results for the AC50 in [1] and in assay [5] were 147 µM (active) and 60.7 µM (active), respectively. The call in [2], in assay [3], in assay [4], in assay [6], in assay [7] and in assay [8] was inactive. Moreover, the molecule was called inactive in [9] and in assay [10].
Take `CC(c1cc2ccccc2s1)N(O)C(N)=O` (stereo not given): the outcome in [1], in [2], in assay [3], in [4], in assay [5] and in [6] was inactive. Moreover, the outcome in assay [7], in assay [8], in assay [9] and in [10] was inactive.
Regarding `CC(C)c1cccc(O)c1`, the outcome in assay [1], in assay [2], in assay [3], in assay [4], in assay [6] and in assay [7] was inactive. Moreover, the molecule was classed as inactive in assay [8], in [9] and in assay [10]. The AC50 in assay [5] was 104 µM (active).
`CCCc1c(OCCCOc2ccc(OCC(=O)O)cc2)ccc(C(C)=O)c1O`: the result in assay [1], in assay [2], in assay [4], in assay [6], in assay [7] and in assay [8] was inactive. For the same molecule, the call in assay [9] and in assay [10] was inactive. For the same molecule, the AC50 was 31.8 µM (active) in assay [3] and 0.365 µM (active) in [5].
As to `C=CC(C)(C)O`, the outcome in assay [1], in assay [2], in assay [3], in assay [4], in [5] and in assay [6] was inactive. The outcome in assay [7], in assay [8], in [9] and in assay [10] was inactive.
On to `CO[Si](C)(OC)c1ccccc1`, for which the result in assay [1], in assay [2], in [3], in [4], in assay [5] and in [6] was inactive. In addition, the result in assay [7], in assay [8], in [9] and in assay [10] was inactive.
On to `CC(=O)[O][Al][O]C(C)=O`, for which the result in assay [1], in assay [2], in assay [3], in [4], in assay [5] and in assay [6] was inactive. For the same molecule, the molecule was classed as inactive in [7], in assay [8], in assay [9] and in assay [10].
